The results in this text go back to paper PMC10812921, “Transcriptional Coactivator BOB1 (OBF1, OCA-B) Modulates the Specificity of DNA Recognition by the POU-Domain Factors OCT1 and OCT2 in a Monomeric Configuration”.

Assay [1] has as its target POU1 (OCT1 POU domain) (human, UniProt P14859 260-458). As to the kind of experiment: EMSA-SELEX-seq; no BOB1; 20 mM Tris-HCl pH 7.6, 140 mM NaCl, 10% glycerol, 0.5 mM EDTA, 0.05% Triton X-100, 0.1 mg/mL BSA, 0.1 mg/mL poly(dI-dC), 5 mM DTT, room temperature, 20 min; high values mean tight binding. The conditions noted are these: protein: recombinant; dsDNA, one strand shown. In a few lines:
(§1)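 Binding preference is the percentage of sequenced 8-mers matching a motif pattern. Tagged POU-domain proteins expressed in E. coli BL21 were purified under denaturing conditions and renatured. For binding, 30 ng protein met 300 ng of a PCR-amplified double-stranded random 35-nt library, with or without 28 ng coactivator protein, in 20 μL Tris–HCl pH 7.6 binding buffer for 20 min at RT. Complex bands were cut from native 6% PAGE, eluted and PCR-amplified over four rounds, then Illumina-sequenced.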
For orientation: In EMSA bound probe runs differently from free probe, usually more slowly.

In assay [2] the target is T1, POU2 (OCT2 POU domain) (human, UniProt P09086 175-386).
T1 sequence: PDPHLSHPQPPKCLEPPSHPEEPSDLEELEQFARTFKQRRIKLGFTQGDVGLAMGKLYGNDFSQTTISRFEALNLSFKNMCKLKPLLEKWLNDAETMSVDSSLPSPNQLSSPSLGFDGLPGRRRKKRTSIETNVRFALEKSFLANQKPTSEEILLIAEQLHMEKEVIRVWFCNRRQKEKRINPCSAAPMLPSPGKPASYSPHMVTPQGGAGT
The assay is described as above. The conditions noted are these: protein: recombinant; dsDNA, one strand shown. An outline of the steps: as §1

Assay [3] addresses POU1 (OCT1 POU domain);BOB1 (OBF1, OCA-B) (human;human, UniProt P14859;Q16633 260-458;1-256, |). Description: EMSA-SELEX-seq; with BOB1 (ternary complex band); 20 mM Tris-HCl pH 7.6, 140 mM NaCl, 10% glycerol, 0.5 mM EDTA, 0.05% Triton X-100, 0.1 mg/mL BSA, 0.1 mg/mL poly(dI-dC), 5 mM DTT, room temperature, 20 min; high values mean tight binding. The conditions noted are these: protein: recombinant;recombinant; copies: 1;1; dsDNA, one strand shown. An outline of the steps: as §1

Assay [4] addresses T2, POU2 (OCT2 POU domain);BOB1 (OBF1, OCA-B) (human;human, UniProt P09086;Q16633 175-386;1-256, |).
T2 sequence 1: T1 sequence
T2 sequence 2: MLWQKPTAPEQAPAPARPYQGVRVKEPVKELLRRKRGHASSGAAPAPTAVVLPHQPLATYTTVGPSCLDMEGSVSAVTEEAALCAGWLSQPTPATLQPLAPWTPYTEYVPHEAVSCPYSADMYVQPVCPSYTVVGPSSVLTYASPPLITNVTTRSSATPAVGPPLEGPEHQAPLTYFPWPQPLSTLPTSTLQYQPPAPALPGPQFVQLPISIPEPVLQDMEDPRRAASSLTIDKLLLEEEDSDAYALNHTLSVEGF
The assay is described as above. The conditions noted are these: protein: recombinant;recombinant; copies: 1;1; dsDNA, one strand shown. In a few lines: as §1

Chain of POU1 (OCT1 POU domain) (P14859 260-458): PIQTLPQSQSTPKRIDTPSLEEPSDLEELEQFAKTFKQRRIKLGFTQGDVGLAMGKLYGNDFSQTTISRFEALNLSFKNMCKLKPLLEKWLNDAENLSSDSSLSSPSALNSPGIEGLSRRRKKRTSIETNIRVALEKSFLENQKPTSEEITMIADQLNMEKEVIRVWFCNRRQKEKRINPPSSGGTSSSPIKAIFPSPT

On to ACTCCAAT, for which the binding signal in assay [1] was 0.0294 % of ANNNNAAN 8-mers; in assay [2] it was 0.0219 % of ANNNNAAN 8-mers; in assay [3], 0.0242 % of ANNNNAAN 8-mers; in assay [4], 0.0231 % of ANNNNAAN 8-mers.
Turning to ATCATAAG, the binding signal in assay [1] was 0.0496 % of ANNNNAAN 8-mers; in assay [2] it was 0.0581 % of ANNNNAAN 8-mers; in assay [3], 0.0379 % of ANNNNAAN 8-mers; in assay [4], 0.0421 % of ANNNNAAN 8-mers.
Consider AACGGAAG, for which the binding signal in assay [1] was 0.0168 % of ANNNNAAN 8-mers; in assay [2] it was 0.0259 % of ANNNNAAN 8-mers; in assay [3], 0.0164 % of ANNNNAAN 8-mers; in assay [4], 0.0206 % of ANNNNAAN 8-mers.
The corresponding values for AACCTAAT are 0.0534 % of ANNNNAAN 8-mers, 0.0875 % of ANNNNAAN 8-mers, 0.0386 % of ANNNNAAN 8-mers and 0.0438 % of ANNNNAAN 8-mers.
In the same order, the values of ACGAAAAA are 0.0431 % of ANNNNAAN 8-mers, 0.0409 % of ANNNNAAN 8-mers, 0.0578 % of ANNNNAAN 8-mers and 0.0355 % of ANNNNAAN 8-mers.
On to ATTATAAA, for which the binding signal in assay [1] was 0.152 % of ANNNNAAN 8-mers; in assay [2], 0.204 % of ANNNNAAN 8-mers; in assay [3], 0.0691 % of ANNNNAAN 8-mers; in assay [4], 0.0801 % of ANNNNAAN 8-mers.
Regarding AGGTCAAA, the binding signal in assay [1] is 0.0587 % of ANNNNAAN 8-mers; in assay [2] it was 0.0403 % of ANNNNAAN 8-mers; in assay [3] it was 0.0632 % of ANNNNAAN 8-mers; in assay [4], 0.0421 % of ANNNNAAN 8-mers.
On to AATTCAAA, for which the binding signal in assay [1] is 0.373 % of ANNNNAAN 8-mers; in assay [2] it was 0.292 % of ANNNNAAN 8-mers; in assay [3] it was 0.438 % of ANNNNAAN 8-mers; in assay [4], 0.4 % of ANNNNAAN 8-mers.
For ACCATAAG, the binding signal in assay [1] is 0.0324 % of ANNNNAAN 8-mers; in assay [2], 0.0414 % of ANNNNAAN 8-mers; in assay [3], 0.0238 % of ANNNNAAN 8-mers; in assay [4], 0.0248 % of ANNNNAAN 8-mers.
As for AGGCTAAA, the binding signal in assay [1] is 0.0381 % of ANNNNAAN 8-mers; in assay [2] it was 0.0414 % of ANNNNAAN 8-mers; in assay [3], 0.0363 % of ANNNNAAN 8-mers; in assay [4], 0.0454 % of ANNNNAAN 8-mers.
The corresponding values for AAGACAAG are 0.0259 % of ANNNNAAN 8-mers, 0.0305 % of ANNNNAAN 8-mers, 0.0261 % of ANNNNAAN 8-mers and 0.0281 % of ANNNNAAN 8-mers.
In the same order, the values of AGTAGAAC are 0.0271 % of ANNNNAAN 8-mers, 0.0242 % of ANNNNAAN 8-mers, 0.0242 % of ANNNNAAN 8-mers and 0.0239 % of ANNNNAAN 8-mers.
In the case of ACCTGAAA, the binding signal in assay [1] was 0.0183 % of ANNNNAAN 8-mers; in assay [2], 0.0247 % of ANNNNAAN 8-mers; in assay [3] it was 0.0215 % of ANNNNAAN 8-mers; in assay [4] it was 0.019 % of ANNNNAAN 8-mers.
Regarding AAGCTAAG, the binding signal was 0.0248 % of ANNNNAAN 8-mers in assay [1], 0.0322 % of ANNNNAAN 8-mers in assay [2], 0.0187 % of ANNNNAAN 8-mers in assay [3] and 0.0272 % of ANNNNAAN 8-mers in assay [4].
As for ACATCAAA, the binding signal in assay [1] is 0.0374 % of ANNNNAAN 8-mers; in assay [2], 0.0391 % of ANNNNAAN 8-mers; in assay [3] it was 0.0363 % of ANNNNAAN 8-mers; in assay [4], 0.0239 % of ANNNNAAN 8-mers.
As for AACTGAAG, the binding signal in assay [1] is 0.0256 % of ANNNNAAN 8-mers; in assay [2], 0.0391 % of ANNNNAAN 8-mers; in assay [3] it was 0.0215 % of ANNNNAAN 8-mers; in assay [4], 0.0338 % of ANNNNAAN 8-mers.
With AGAAAAAG, the binding signal in assay [1] is 0.0534 % of ANNNNAAN 8-mers; in assay [2], 0.0581 % of ANNNNAAN 8-mers; in assay [3], 0.0468 % of ANNNNAAN 8-mers; in assay [4], 0.0421 % of ANNNNAAN 8-mers.
With AGTCGAAA, the binding signal in assay [1] was 0.0431 % of ANNNNAAN 8-mers; in assay [2], 0.0414 % of ANNNNAAN 8-mers; in assay [3] it was 0.0324 % of ANNNNAAN 8-mers; in assay [4], 0.0322 % of ANNNNAAN 8-mers.
Regarding AGGCTAAC, the binding signal in assay [1] was 0.013 % of ANNNNAAN 8-mers; in assay [2], 0.023 % of ANNNNAAN 8-mers; in assay [3], 0.0191 % of ANNNNAAN 8-mers; in assay [4] it was 0.0223 % of ANNNNAAN 8-mers.
ATGTGAAA: the binding signal in assay [1] was 0.0671 % of ANNNNAAN 8-mers; in assay [2] it was 0.0748 % of ANNNNAAN 8-mers; in assay [3] it was 0.0687 % of ANNNNAAN 8-mers; in assay [4], 0.0718 % of ANNNNAAN 8-mers.
For the sequence AAACAAAT, the binding signal in assay [1] was 0.352 % of ANNNNAAN 8-mers; in assay [2] it was 0.266 % of ANNNNAAN 8-mers; in assay [3], 0.761 % of ANNNNAAN 8-mers; in assay [4], 0.669 % of ANNNNAAN 8-mers.
As for ATGACAAA, the binding signal in assay [1] is 0.0622 % of ANNNNAAN 8-mers; in assay [2] it was 0.0639 % of ANNNNAAN 8-mers; in assay [3] it was 0.0539 % of ANNNNAAN 8-mers; in assay [4], 0.0479 % of ANNNNAAN 8-mers.
The corresponding values for ACGCTAAG are 0.0202 % of ANNNNAAN 8-mers, 0.0167 % of ANNNNAAN 8-mers, 0.0242 % of ANNNNAAN 8-mers and 0.0231 % of ANNNNAAN 8-mers.
In the same order, the values of ATTCCAAA are 0.0481 % of ANNNNAAN 8-mers, 0.0564 % of ANNNNAAN 8-mers, 0.041 % of ANNNNAAN 8-mers and 0.0578 % of ANNNNAAN 8-mers.
Regarding AGGACAAA, the binding signal in assay [1] was 0.045 % of ANNNNAAN 8-mers; in assay [2], 0.046 % of ANNNNAAN 8-mers; in assay [3], 0.0453 % of ANNNNAAN 8-mers; in assay [4], 0.0371 % of ANNNNAAN 8-mers.
In the same order, the values of ACGTGAAA are 0.0374 % of ANNNNAAN 8-mers, 0.0386 % of ANNNNAAN 8-mers, 0.0386 % of ANNNNAAN 8-mers and 0.0297 % of ANNNNAAN 8-mers.
In the case of AGAACAAC, the binding signal in assay [1] was 0.0153 % of ANNNNAAN 8-mers; in assay [2], 0.0132 % of ANNNNAAN 8-mers; in assay [3], 0.0125 % of ANNNNAAN 8-mers; in assay [4], 0.0239 % of ANNNNAAN 8-mers.
In the same order, the values of ACCGGAAT are 0.0412 % of ANNNNAAN 8-mers, 0.0489 % of ANNNNAAN 8-mers, 0.0398 % of ANNNNAAN 8-mers and 0.0454 % of ANNNNAAN 8-mers.
The corresponding values for AAGGTAAC are 0.0313 % of ANNNNAAN 8-mers, 0.0293 % of ANNNNAAN 8-mers, 0.0234 % of ANNNNAAN 8-mers and 0.0322 % of ANNNNAAN 8-mers.
On to ACGCAAAC, for which the binding signal is 0.0614 % of ANNNNAAN 8-mers in assay [1], 0.0437 % of ANNNNAAN 8-mers in assay [2], 0.103 % of ANNNNAAN 8-mers in assay [3] and 0.0512 % of ANNNNAAN 8-mers in assay [4].
